The assay deals with E. coli TESEC Mtb Alr. Description: growth (OD600 after 10 h); higher = more growth (less inhibition). As to conditions: compound 0.1 mM. As for the experimental part:
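TESEC Mtb Alr E. coli, or the Alr+ wild-type control, in 384-well plates with Prestwick library compounds at 0.1 mM and 1% DMSO, across arabinose induction levels of 1E3 to 1E7 nM. Growth is read as OD600 after 10 h at 37 °C in triplicate biological replicates.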

Setting [1] is: arabinose 1000 nM, raw OD600 reference: median of DMSO wells 0.294, cell-free background 0.041.
The mark [2] stands for this setting: arabinose 10000 nM, raw OD600 reference: median of DMSO wells 0.264, cell-free background 0.041.
Setting [3] is: arabinose 100000 nM, raw OD600 reference: median of DMSO wells 0.201, cell-free background 0.041.
Where [4] appears, read: arabinose 1000000 nM, raw OD600 reference: median of DMSO wells 0.193, cell-free background 0.041.
Where [5] appears, read: arabinose 10000000 nM, raw OD600 reference: median of DMSO wells 0.146, cell-free background 0.041.

The results in this text go back to the supplement of paper PMC9262897, “Low-cost anti-mycobacterial drug discovery using engineered E. coli” (Nature Communications, 2022).

Structures can show the parent of a compound that is named as a salt. ± gives the standard deviation of the averaged measurements.

As for `CN1C[C@H](C(=O)N[C@]2(C)O[C@@]3(O)[C@@H]4CCCN4C(=O)[C@H](Cc4ccccc4)N3C2=O)C[C@@H]2c3cccc4[nH]cc(c34)C[C@H]21` [Dihydroergotamine tartrate], the growth is, setting by setting: under setting [1], 0.0712 ± 0.0052; under setting [2], 0.0692 ± 0.001; under setting [3], 0.0715 ± 0.0021; under setting [4], 0.0579 ± 0.0025; under setting [5], 0.082 ± 0.0022.
For the compound `O=C(CCCN1CCC(n2c(=O)[nH]c3ccccc32)CC1)c1ccc(F)cc1` [Benperidol], the growth under setting [1] came out at 0.269 ± 0.0074; the growth under setting [2] is 0.263 ± 0.0054; the growth under setting [3] is 0.179 ± 0.036; the growth under setting [4] was determined as 0.135 ± 0.0025; the growth under setting [5] came to 0.149 ± 0.0063.
Consider `CO[C@]12C[C@@H](COC(=O)c3cncc(Br)c3)CN(C)[C@@H]1Cc1cn(C)c3cccc2c13` [Nicergoline], for which the growth came out at 0.184 ± 0.0071 under setting [1]; 0.194 ± 0.0054 under setting [2]; 0.223 ± 0.0047 under setting [3]; 0.102 ± 0.0052 under setting [4]; 0.184 ± 0.0056 under setting [5].
Regarding `C[C@@H]1CC[C@H]2[C@@H](C)C(=O)O[C@@H]3O[C@@]4(C)CC[C@@H]1[C@]32OO4` [Artemisinin], the growth was 0.121 ± 0.0046 under setting [1]; 0.194 ± 0.0057 under setting [2]; 0.142 ± 0.013 under setting [3]; 0.109 ± 0.0053 under setting [4]; 0.135 ± 0.0031 under setting [5].
As for `CC(O)(CS(=O)(=O)c1ccc(F)cc1)C(=O)Nc1ccc(C#N)c(C(F)(F)F)c1` (stereo not given) [Bicalutamide], the growth amounted to 0.2 ± 0.0073 under setting [1]; 0.306 ± 0.018 under setting [2]; 0.1769 ± 0.0014 under setting [3]; 0.108 ± 0.0031 under setting [4]; 0.15 ± 0.0023 under setting [5].
On to `CC(=O)O[C@H]1C[C@H](O[C@H]2[C@@H](O)C[C@H](O[C@H]3[C@@H](O)C[C@H](O[C@H]4CC[C@@]5(C)[C@H](CC[C@@H]6[C@@H]5C[C@@H](O)[C@]5(C)[C@@H](C7=CC(=O)OC7)CC[C@]65O)C4)O[C@@H]3C)O[C@@H]2C)O[C@H](C)[C@H]1O[C@@H]1O[C@H](CO)[C@@H](O)[C@H](O)[C@H]1O` [Lanatoside C], for which the growth came out at 0.261 ± 0.024 under setting [1]; 0.26 ± 0.0028 under setting [2]; 0.295 ± 0.031 under setting [3]; 0.19 ± 0.0089 under setting [4]; 0.243 ± 0.024 under setting [5].
Turning to `C[C@]12CC[C@H](O)C[C@@H]1CC[C@@H]1[C@@H]2CC[C@]2(C)C(=O)CC[C@@H]12` [Epiandrosterone], the growth reads like this: under setting [1], 0.12 ± 0.0055; under setting [2], 0.107 ± 0.0061; under setting [3], 0.0943 ± 0.0019; under setting [4], 0.0694 ± 0.0019; under setting [5], 0.0859 ± 0.0011.
In the case of `O[C@@H]1CCCC[C@H]1N1CCC(c2ccccc2)CC1` [L(-)-vesamicol hydrochloride], the growth by setting is: under setting [1], 0.281 ± 0.014; under setting [2], 0.251 ± 0.0068; under setting [3], 0.176 ± 0.012; under setting [4], 0.182 ± 0.0074; under setting [5], 0.141 ± 0.0046.
